Laboratory results as given in PubChem BioAssay (Tox21).
Calls of active or inactive are those of the source. Calls follow the shape of the dose curve; as a rule, active = well fitted curve in the direction sought with a large enough effect in the repeat runs; inconclusive = weak or mixed curves; inactive = flat fitted curve, though single readings scatter.

Experiment: qHTS assay to test for compound auto fluorescence at 590 nm (red) in HEK293 cells (AID 720679)
Conditions: red autofluorescence 540/590 nm; series mostly up to 91.3 µM; fluorescence, % of fluorescent control: at the top concentration
Text: National Center for Advancing Translational Sciences [NCATS]
NIH Chemical Genomics Center [NCGC]
U.S. Environmental Protection Agency [EPA]
National Institutes of Environmental Health Sciences [NIEHS]
National Toxicology Program [NTP]
U.S. Food and Drug Administration [FDA]
Compound auto fluorescence often interferes with screening of the compound library against various biological targets and signaling pathways. Some of these compounds may have fluorophoric properties. Such properties may interfere with the assay outputs resulting in false positives and/or negatives. To decrease such complications and ensure the compound activities are relevant in terms of biological response, the Tox21 10K compound library was screened for auto fluorescence.
From the fluorophores used as reporter signals in our screening assays, the auto fluorescence equivalencies of compounds against three fluorophores have been evaluated: Triamterene, Fluorescein and Rose Bengal sodium for blue, green and red fluorescence, respectively. The fluorescence intensities were measured using Excitation/Emission wavelengths at 405/460nm, 485/535nm and 540/590nm for blue, green and red labels, respectively. This assay includes the red fluorescence data.
Tox21 Assay Protocol Summary:
2,000 HEK293 cells in 5 uL of culture medium containing 10% dialyzed FBS per well were dispensed into black wall/clear bottom 1536-well plates using a Multidrop Combi Dispenser (Thermo Scientific). The assay plates were incubated for 4-5 hr at 37C to allow cell attachment to the well bottom, followed by the transfer of 23 nL compound or DMSO vehicle by a pintool work station (Kalypsys, San Diego, CA). After the assay plates were incubated overnight at 37C and 5% CO2, fluorescence intensities in the assay plates were measured by an Envision (PerkinElmer, Shelton, CT) plate reader using three labels for measuring blue, green and red fluorescence at […] 460, 535 and 590nm respectively.
% is scaled to controls: 0 for no effect and ±100 for the full control effect.

Compound | fluorescence, % of fluorescent control | outcome
CCCCCCCCCCl | -0.829% (inactive) | 
CN=C(NC#N)Nc1ccc(C2=NNC(=O)CC2C)cc1 (stereo not given) | -0.212% [at 46 µM] (inactive) | 
Nc1cccc(O)c1 | 0.235% [at 95.7 µM] (inactive) | 
Cc1ccc(C=O)cc1C | 0.239% (inactive) | 
CN(C)c1ccc(C=O)cc1 | -0.749% (inactive) | 
C=C(C)C(=O)OCC(C)(C)COC(=O)C(=C)C | 0.0722% (inactive) | 
CCc1ccc(C=O)cc1 | 0.0158% (inactive) | 
O=P(O)(O)OP(=O)(O)O |  | inactive
OCCC(F)(F)C(F)(F)C(F)(F)C(F)(F)C(F)(F)C(F)(F)C(F)(F)C(F)(F)F | -0.0299% (inactive) | 
O=S(=O)(O)c1ccc2cc(O)c(S(=O)(=O)O)cc2c1 | 0.214% (inactive) | 
COCCOCCOCCOCCOCCO | -0.906% (inactive) | 
C=C(C)C(=O)OCc1ccccc1 | 0.0717% (inactive) | 
O=C1c2cccc3c2[C@H](CCC3)CN1[C@@H]1CN2CCC1CC2 | -0.142% [at 46 µM] (inactive) | 
CC(=O)c1sc(C)nc1C | 0.0041% (inactive) | 
CCO[Si](CCCS)(OCC)OCC | 0.0178% (inactive) | 
C=COCCOCCOCCOC=C | 0.273% (inactive) | 
CCCCCCN | 0.298% (inactive) | 
CCCC/C=C\CCCCCCCCCC=O | -0.683% (inactive) | 
COc1ccc(OC)c(Cl)c1 | 0.0109% (inactive) | 
Nc1nnc(-c2cccc(Cl)c2Cl)c(N)n1 | -0.158% [at 46 µM] (inactive) | 

Compound | fluorescence, % of fluorescent control | outcome
C[C@@H]1O[C@@H](O[C@@H]2[C@@H](O)[C@H](OCCc3ccc(O)c(O)c3)O[C@H](CO[C@@H]3O[C@H](CO)[C@@H](O)[C@H](O)[C@H]3O)[C@H]2OC(=O)/C=C/c2ccc(O)c(O)c2)[C@H](O)[C@H](O)[C@H]1O | -0.555% (inactive) | 
CC1COc2ccccc2N1 (stereo not given) | -0.0646% (inactive) | 
CC(C)(C)c1cc(CCC(=O)NN)cc(C(C)(C)C)c1O | 0.219% (inactive) | 
COC(=O)[C@@H]1[C@H]2C[C@H]3c4[nH]c5ccccc5c4CCN3C[C@@H]2CC[C@@H]1O | 0.0699% [at 46 µM] (inactive) | 
NCCN1CCOCC1 | 0.179% (inactive) | 
Cc1cccc2nccnc12 | 0.0022% (inactive) | 
O=S(O)(O)=S | 0.178% [at 3.72 µM] (inactive) | 
CC(C)OC(=O)CCCCC(=O)OC(C)C | -0.0039% (inactive) | 
CC(=O)NCCCCCC(=O)O | 0.0292% [at 46 µM] (inactive) | 
CCCCOCCOC(=O)COc1nc(Cl)c(Cl)cc1Cl | 0.227% (inactive) | 
C=C(C)C1CCC(C)(O)CC1 (stereo not given) | 0.104% (inactive) | 
COC(=O)C1CC(=O)C(C(=O)OC)CC1=O (stereo not given) | 0.169% [at 3.72 µM] (inactive) | 
NNc1nnc(NN)c2ccccc12 | -1.08% [at 46 µM] (inactive) | 
CCCC(=O)C(C)=O | -0.15% (inactive) | 
Cc1ccccc1OCC(O)CO (stereo not given) | 0.0579% [at 46 µM] (inactive) | 
CCCN1C[C@H](CSC)C[C@@H]2c3cccc4[nH]cc(c34)C[C@H]21 | -0.24% [at 46 µM] (inactive) | 
CCN(C)C(=O)Oc1cccc([C@H](C)N(C)C)c1 | -1.73% [at 46 µM] (inactive) | 
OC[C@H](Cc1cccc(O)c1)[C@H](CO)Cc1cccc(O)c1 | -0.0688% [at 95.7 µM] (inactive) | 
CC(N)C(=O)OC(C)(C)Cc1ccc(Cl)cc1 (stereo not given) | 0.146% [at 46 µM] (inactive) | 
O=S(=O)(O)CCN1CCN(CCO)CC1 | 0.34% (inactive) | 
